# PubChem BioAssay AID1851 (National Center for Advancing Translational Sciences (NCATS), 2009)
# Out of some 16,000 compounds screened, about 2,600 (16%) were called active. Inconclusive results (about 20%) are left out. Calls follow the shape of the dose curve; as a rule, active = well fitted curve in the direction sought with a large enough effect; inconclusive = small, poorly fitted or top-dose-only effect, or effect the other way; inactive = no such curve, though single readings can be large or run the other way. Only a sample is shown. The source holds several records for some structures; these can differ, active in one and inactive in another.
# Target: Cytochrome P450 2D6 (Homo sapiens) (UniProt P10635)
# Test: Cytochrome panel assay with activity outcomes
# Details: recombinant CYP, pro-luciferin dealkylation, luminescence, p450-cyp2d6; series mostly up to 57.1 µM; activity, negative = inhibition: at the top concentration
# % is scaled to controls: 0 for no effect and ±100 for the full control effect.
# Chain of Cytochrome P450 2D6 (Homo sapiens) (P10635 whole entry, looked up): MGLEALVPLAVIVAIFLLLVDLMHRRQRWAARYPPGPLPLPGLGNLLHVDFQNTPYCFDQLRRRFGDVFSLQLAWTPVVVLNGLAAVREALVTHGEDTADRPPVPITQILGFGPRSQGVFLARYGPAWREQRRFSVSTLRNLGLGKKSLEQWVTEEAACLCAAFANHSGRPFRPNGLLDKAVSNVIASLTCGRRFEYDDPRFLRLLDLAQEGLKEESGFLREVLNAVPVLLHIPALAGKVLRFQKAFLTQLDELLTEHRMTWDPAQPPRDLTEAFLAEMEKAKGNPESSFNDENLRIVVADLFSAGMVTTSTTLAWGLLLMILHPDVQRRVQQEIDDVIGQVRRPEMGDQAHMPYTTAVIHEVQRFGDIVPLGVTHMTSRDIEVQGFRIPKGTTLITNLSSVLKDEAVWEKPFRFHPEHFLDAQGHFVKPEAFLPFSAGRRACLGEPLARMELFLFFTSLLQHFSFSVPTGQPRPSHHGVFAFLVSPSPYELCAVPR
Structure (SMILES),"activity, negative = inhibition",AC50
CS(=O)(=O)N1CCC2(CCN(C(c3ccccc3)c3ccccc3)CC2)CC1,–,3.16 µM (active)
CC(C)=CCC/C(C)=C/CO/N=C1/C[C@@H](O)[C@@H](O)[C@@H]2[C@@H]3C(=O)N(C[C@@H]4CCCO4)C(=O)[C@H]3CC[C@H]12,-9.15% [at 11.4 µM] (inactive),–
O=C(Nc1cc(Sc2ccccn2)cc([N+](=O)[O-])c1)c1ccc([N+](=O)[O-])cc1,-16.7% (inactive),–
COCCn1c(=O)c(-c2ccc(Cl)cc2)nc2cnc(Nc3ccccc3)nc21,-2.28% (inactive),–
COc1ccc(NC(=O)N2CC[C@@]3(CCCN(C(=O)c4cc(C(F)(F)F)cc(C(F)(F)F)c4)C3)C2)cc1,7.53% (inactive),–
CS(=O)(=O)Nc1cccc(-c2nc(NCc3ccccc3)c3ccccc3n2)c1,–,20 µM (active)
CCCCSC(=S)N(C)C1CCS(=O)(=O)C1 (stereo unspecified),-20.3% (inactive),–
COC(=O)[C@@]1(Cc2ccc(OC)cc2)[C@H]2c3cc(C(=O)N4CCCC4)n(CCc4c[nH]c5cc(F)ccc45)c3C[C@H]2CN1C(=O)c1ccccc1,0.678% (inactive),–
CCNc1ncc2nc(-c3ccc(OC)cc3)c(=O)n(CCOC)c2n1,0.671% (inactive),–
Cc1[nH]n(-c2ccccc2)c(=O)c1CCOC(=O)c1ccc(C(F)(F)F)cc1,-16% (inactive),–
CNc1nc(-c2ccc(N(C)C)cc2)nc2ccccc12,–,12.6 µM (active)
Cn1c(=O)c2[nH]c(CCCCC(=O)O)nc2n(C)c1=O,-13.7% [at 11.4 µM] (inactive),–
CCN(CC)c1nc(Nc2ccccc2)nc(Oc2ccc(C(=O)OC)cc2)n1,-6.17% (inactive),–
Cc1cccc(CNc2ncncc2-c2ccccc2Cl)c1,–,2 µM (active)
C[C@@H](C[C@H](N)C(=O)O)C(=O)O,14.5% [at 11.4 µM] (inactive),–
CN(C)Cc1ccccc1-c1nc(NCc2cccs2)c2ccccc2n1,–,20 µM (active)
O=C(c1ccncc1)N1CCC2(CC1)CCN(c1cccc(-c3ccccc3)c1)CC2,–,7.94 µM (active)
O=C(SCc1cccc2ccccc12)c1ccc(Cl)cc1,-11.2% [at 11.4 µM] (inactive),–
COc1cccc(-c2cc(=O)c3ccccc3o2)c1N,–,7.94 µM (active)
CO[C@@H]1/C=C\O[C@]2(C)Oc3c(C)c(O)c4c(O)c(cc(O)c4c3C2=O)NC(=O)/C(C)=C\C=C/[C@H](C)[C@@H](O)[C@H](C)[C@H](O)[C@H](C)[C@H](OC(C)=O)[C@@H]1C,11.7% [at 11.4 µM] (inactive),–
COc1ccc(-c2cc(C(=O)NCc3cccnc3)no2)cc1OC,-16.4% (inactive),–
COc1ccc(CNc2ncncc2-c2cccc(C#N)c2)c(OC)c1,–,5.01 µM (active)
CCS(=O)(=O)N1CCC(C(=O)NCC2CCCO2)CC1 (stereo unspecified),10.9% (inactive),–
O=C(CCNS(=O)(=O)c1cccs1)N1CCc2ccccc2C1,–,12.6 µM (active)
Cc1ccccc1-c1cncnc1NCc1cccs1,–,12.6 µM (active)
O=C(c1ccco1)N1CCN(C(=O)C2(S(=O)(=O)c3ccc(Cl)cc3)CC2)CC1,-9.48% (inactive),–

Structure (SMILES),"activity, negative = inhibition",AC50
Cc1cc(C)c2cc(C#N)c(NCCOC(=O)c3ccccc3C)nc2c1,6.66% (inactive),–
c1ccc(-c2c3ccccc3nc3[nH]c4ccccc4c23)cc1,-3.6% (inactive),–
Nc1ncnc2c1ncn2[C@H]1O[C@@H](C(=O)OCCO)[C@@H](O)[C@H]1O,17% [at 11.4 µM] (inactive),–
CN(c1ccc(C(=O)NCc2ccccn2)cc1)S(C)(=O)=O,0.808% (inactive),–
COCCNC(=O)CSc1ncnc2sccc12,13.7% (inactive),–
O=c1cnc2cnc(Oc3ccccc3)nc2n1CCc1ccccc1,-4.72% (inactive),–
CN1CC[C@H](CN2c3ccccc3Sc3ccccc32)C1,–,0.126 µM (active)
Cc1c(C(=O)NN2CCN(C)CC2)cccc1[N+](=O)[O-],21% (inactive),–
O=C(CN1C(=O)c2ccccc2C1=O)NCC(=O)OCC(=O)c1ccc(Br)cc1,8.27% (inactive),–
CCNc1ncc2nc(-c3ccccc3)c(=O)n(Cc3ccc(F)cc3)c2n1,-1.91% (inactive),–
O=C(c1cnccn1)N1CCC2(CCCN(C(c3ccccc3)c3ccccc3)C2)CC1,–,10 µM (active)
Cc1nn(C(C)C(=O)Nc2sc3c(c2C#N)CCCC3)c(C)c1[N+](=O)[O-] (stereo unspecified),1.12% (inactive),–
O=C(O)Cn1c(-c2ccccc2)nc2ccccc21,-25.1% (inactive),–
NS(=O)(=O)c1ccc(N=Nc2c(O)c(C(=O)O)cc3ccccc23)cc1,14.9% [at 11.4 µM] (inactive),–
CCNS(=O)(=O)c1ccc(NS(C)(=O)=O)cc1,-5.1% (inactive),–
CSC1=C(C#N)C(c2ccccc2Cl)C2=C(N1)c1ccccc1C2=O (stereo unspecified),-20.8% (inactive),–
C[C@]1(c2ccccc2)OC(C(=O)O)=CC1=O,5.34% (inactive),–
CO[C@@H](NC(N)=O)C(=O)O,2.43% [at 11.4 µM] (inactive),–
CCOC(=O)N/N=C/c1ccccc1F,-9.33% (inactive),–
Cc1cccc(CNc2cc(-c3ccoc3)ncn2)c1,–,25.1 µM (active)
Fc1cccc(F)c1C(Nc1nncs1)Nc1nncs1,19.1% [at 11.4 µM] (inactive),–
O=C1C2CCC(C(O)C2)N1Cc1ccccc1 (stereo unspecified),-23.9% (inactive),–
Cn1cc(-c2nc3cnc(Oc4ccccc4)nc3n(C)c2=O)c2ccccc21,6.63% (inactive),–
Cc1cc(OC(=O)c2ccc(Cl)cc2Cl)nc(C)n1,-22.9% (inactive),–
N#CCCn1c(=O)c(-c2cccs2)nc2cnc(Oc3cccc(Cl)c3)nc21,3.98% (inactive),–
C/C(CCN1CCc2nc(-c3ccccc3)c(-c3ccccc3)cc2C1)=N\O[C@@H](C)c1cc(-c2c(C)cc(C)cc2C)no1,8.64% [at 11.4 µM] (inactive),–

Structure (SMILES),"activity, negative = inhibition",AC50
Clc1ccc(CSc2nnc(-c3cccnc3)o2)cc1,–,14.1 µM (active)
COc1ccc2[nH]cc(CCNc3ncnc4ccc(-c5ccccc5C#N)cc34)c2c1,–,7.94 µM (active)
CCOC(=O)c1cc(CC)sc1NC(=O)c1cc(OCC)c(OCC)c(OCC)c1,-1.3% (inactive),–
O=C(c1ccc(CN2CCc3ccccc3C2)cc1)N1CCc2ccccc2C1,–,2 µM (active)
CCOC(=O)c1cnn(-c2cc(Oc3ccccc3)ncn2)c1N,-6.66% (inactive),–
COc1ccc(C(=O)NC2CCN(C(=S)Nc3cccc(C)c3)CC2)cc1,-8.38% (inactive),–
Nc1ccc(O)c(C(=O)O)c1,-14.1% [at 25.6 µM] (inactive),–
Cc1ccccc1-c1cncnc1NC1CCNCC1,–,10 µM (active)
Nc1c(N=Nc2cccc(Cl)c2)c(=O)[nH]n1-c1ccccc1,10.4% (inactive),–
Cc1cc(C)c(C(N)=O)c(NC(=O)Nc2ccccc2)n1,-1.35% (inactive),–
O=C(COc1cccc2ccccc12)NNC(=O)c1cccs1,-20.2% (inactive),–
COc1ccc(-c2cc(=O)c3c(O)cc(O)cc3o2)cc1,–,12.6 µM (active)
COc1ccc(-n2c(=O)c(-c3cccc(F)c3)nc3cncnc32)cc1,-6.96% (inactive),–
CCCN1C(=O)/C(=C/c2ccc(C)s2)SC1=Nc1ccc(OC)cc1,-20.9% (inactive),–
CO[C@H]1COC(=O)C/C=C\[C@H](C)COC(=O)[C@@H](C)NC(=O)C/C=C\[C@@H]1C,10.1% [at 11.4 µM] (inactive),–
CC1(C)CC(=O)C(C=NCCN2CCN(C(=S)Nc3ccc(F)cc3)CC2)=C(O)C1,-0.562% (inactive),–
Oc1cc(O)c2c(c1)O[C@@H](c1ccc(O)c(O)c1)[C@H](O[C@@]1(c3cc(O)c(O)c(O)c3)Oc3cc(O)cc(O)c3[C@H](O)[C@@H]1O)C2,-0.664% [at 11.4 µM] (inactive),–
O=C(NNc1cccc(Cl)n1)Nc1ccccc1Cl,-31.9% (inactive),–
COc1ccccc1CNc1ccnc(-c2ccoc2)n1,–,15.8 µM (active)
CC(C)(C)CNCCO,17.6% [at 11.4 µM] (inactive),–
O=C(O)c1c(-c2c3ccc(=O)cc-3oc3cc(O)ccc23)cc2ccccc2c1-c1ccccc1,6.33% [at 11.4 µM] (inactive),–
CCc1c(C)c(C#N)c2nc3ccccc3n2c1Nc1c(C)n(C)n(-c2ccccc2)c1=O,-27.3% (inactive),–
O=C(O)[C@H]1C[C@@H](CP(=O)(O)O)CCN1,-19.6% (inactive),–
COC(=O)c1scc(C)c1NC(=O)Cc1ccccc1,-2.62% (inactive),–
O=C(NNC(=S)Nc1ccccc1)c1ccco1,0.149% (inactive),–
CC1CC(=O)c2cnc(N)nc2C1 (stereo unspecified),-2.38% (inactive),–

Structure (SMILES),"activity, negative = inhibition",AC50
COc1cccc(/C=N/NC(=O)CO/N=C(\C)c2cccs2)c1OC,-10.8% (inactive),–
CC(C)(C)NC(=O)NC(=O)CSc1nnc2ccccn12,-0.138% (inactive),–
COc1ccccc1CCn1c(=O)c(-c2cn(C)c3ccccc23)nc2cncnc21,-10.1% (inactive),–
COc1ccc(/C=C/C(=O)NCc2cn(C)nc2C)cc1COc1ccc(Br)cc1,-13.3% (inactive),–
COc1ccc(S(=O)(=O)N2CCC(C(=O)NCC3CCCO3)CC2)cc1C (stereo unspecified),-4.05% (inactive),–
COc1ccc(CNC(=O)Nc2cccs2)cc1OC,–,inactive
CCNc1ncc2nc(-c3ccccc3)c(=O)n(C)c2n1,-0.71% (inactive),–
COc1ncc2nc(-c3cn(C)c4ccccc34)c(=O)n(-c3ccccc3)c2n1,3.2% (inactive),–
COCCNc1nc(-c2ccccc2CN(C)C)nc2ccccc12,–,12.6 µM (active)
CNCC[C@H](Oc1ccccc1OC)c1ccccc1,–,1.26 µM (active) and inactive
CCSC(N)=Nc1ccc(C(F)(F)F)cc1,-20.9% (inactive),–
CS(=O)(=O)N1CCC2(CC1)CN(c1ccccc1)C2,–,1.26 µM (active)
N#CCCn1c(=O)c(CCc2ccccc2)nc2cnc(Nc3ccccc3)nc21,10.8% (inactive),–
O=C1CCC(c2ccccc2)(c2ccccc2)CC1,9.99% [at 11.4 µM] (inactive),–
CN(C)CCCN1c2ccc(O)cc2Sc2ccc(Cl)cc21,–,0.126 µM (active)
C=CCSc1ccsc1C(=O)O,4.5% (inactive),–
Cn1c(CNS(=O)(=O)c2ccc(F)cc2)n[nH]c1=S,-1.79% (inactive),–
C[C@@H](C(=O)O)/C(=C/c1ccc2c(c1)OCO2)C(=O)O,14.3% [at 11.4 µM] (inactive),–
Cc1cccc(NC(=O)CSc2nnnn2C)n1,-12.5% (inactive),–
C=CCNC(=S)N/N=C/c1ccc(-c2cc(Cl)ccc2Cl)o1,8.52% (inactive),–
C[n+]1ccc(/C=C/c2ccc(Br)cc2)cc1,-25.3% (inactive),–
N=C(N)SCCSC(=N)N,5.17% [at 11.4 µM] (inactive),–
N#CC(c1ccccc1F)(c1ncc(C(F)(F)F)cc1Cl)N1CCOCC1 (stereo unspecified),-15.7% (inactive),–
